Source: PubChem (National Center for Advancing Translational Sciences (NCATS))
HT1080 IDH1KD tx = qHTS for induction of synthetic lethality in tumor cells producing 2HG: qHTS for the HT-1080-IDH1KD cell line; HT-1080 IDH1 knockdown viability, ATP luminescence, 48 h; Potency, µM (doses to about 46.1 µM), for inactives: at the top dose activity, negative = toxicity, usual class: cytotoxic; 360,000 compounds, 2% hits; AID 686971, 2013;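 also: potency is read from the fitted curve at half-maximal effect; 0% = DMSO wells and -100% = cell-free medium wells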
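% activity derives from luminescence (CellTiter-Glo), normalised to DMSO and no-cell wells. HT-1080-IDH1KD cells, 750/well, had 48 h compound exposure at 37 °C.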
HT1080-NT tox = qHTS for induction of synthetic lethality in tumor cells producing 2HG: qHTS for the HT-1080-NT fibrosarcoma cell line; HT-1080-NT fibrosarcoma viability, CellTiter-Glo ATP luminescence, 48 h; Potency, µM (titrated, usually from 46.1 µM), without a hit: at the top dose activity, negative = less viability, hits mostly cytotoxic; 360,000 compounds, 1.6% hits;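 also: NT is the 2HG producing partner of a matched IDH1 knockdown line; potency is read from the fitted curve at half-maximal effect; 0% = DMSO-treated cells and -100% = media-only wells without cells; nearly all actives have a fitted effect of over 55% in size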
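Viability of the 2HG-overproducing fibrosarcoma line after 48 hours of compound exposure at 37 degrees C was determined by luminescence with CellTiter-Glo, and concentration-effect curves were then fitted and categorized.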
ALOX12 inh = Primary qHTS assay for inhibitors of human arachidonate 12S-lipoxygenase (ALOX12): Round 2 | Polyunsaturated fatty acid lipoxygenase ALOX12 (Homo sapiens), P18054 | purified 12hLO, xylenol orange hydroperoxide absorbance | Potency, µM (titrated, usually from 108 µM), without a hit: at the highest dose activity change, negative = inhibition, hits mostly inhibitors | 580,000 compounds, 1.1% hits | AID 1671190, 2021; also: potency is read from the fitted curve at half-maximal effect
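Hydroperoxide product was detected by ferrous iron/xylenol orange as the 573 to 405 nm absorbance ratio. Arachidonic acid at 40 uM (final) was turned over for 30 min at room temperature by 150 nM human 12hLO, pH 7.0 Hepes buffer, after 15 min compound preincubation.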
TDP1 cell CPT = qHTS for Inhibitors of human tyrosyl-DNA phosphodiesterase 1 (TDP1): qHTS in cells in presence of CPT | chicken DT40 Tdp1-/-;hTDP1 cells + 20 nM CPT, ATP luminescence, 48 h | Potency, µM (titrated, usually from 46.2 µM), without a hit: top-dose activity change, negative = growth inhibition, hits mostly inhibitors | 420,000 compounds, 12% hits; also: potency is read from the fitted curve at half-maximal effect; nearly all actives have a fitted effect of over 55% in size
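Cell growth measured by CellTiter-Glo luminescence after a minimum 48 h, 37 C compound exposure with 20 nM CPT in Tdp1-knockout DT40 cells stably expressing hTDP1, seeded 400/well; qHTS titration format.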
DT40 TDP1 no CPT = qHTS for Inhibitors of human tyrosyl-DNA phosphodiesterase 1 (TDP1): qHTS in cells in absence of CPT; DT40 Tdp1-/- hTDP1 cells, no CPT, ATP luminescence, 48 h; AID 686978, 2013; Potency, µM (titrated, usually from 46.2 µM), inactives show at the highest dose activity change, negative = growth inhibition, actives largely listed as inhibitors; 420,000 compounds, 15% hits; also: potency is read from the fitted curve at half-maximal effect; nearly all actives have a fitted effect of over 55% in size
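Readout: luminescence from CellTiter-Glo after 30 min in the dark at RT. Cells: DT40 Tdp1-/- with stable hTDP1, 400/well. Exposure: compounds alone, ≥48 hr, 37 °C.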
IL1B secr inh = qHTS for Inhibitors of Inflammasome Signaling: IL-1-beta AlphaLISA Primary Screen; THP-1 LPS/ATP IL-1B secretion, AlphaLISA, 16 h; stronger effect = lower value; activity change, % at 57.5 µM; 360,000 compounds, 4.7% hits; in the data active = activity change below about -50%; inconclusive = mostly about -30% to -49%
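THP-1 cells pretreated 1 hr with compounds (up to 57.5 uM final), then stimulated with LPS (250 ng/mL final) plus ATP (1.25 mM final); secreted IL-1B measured by AlphaLISA after 16 hr, decreased signal indicating inhibition.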
Active calls of the source: *; ? = inconclusive; . = no result given; [ ] = another dose, or the depositor's remark. The entries come from a sample that favours hits as a whole. Unless noted, calls follow the shape of the dose curve; as a rule, active = well fitted curve in the direction sought with a large enough effect; inconclusive = small, poorly fitted or top-dose-only effect, or another doubt; inactive = no such curve, though single readings can be large; an effect the other way counts as inactive or inconclusive. Unless noted, % is scaled to controls: 0 for no effect and ±100 for the full control effect.

SMILES	HT1080 IDH1KD tx	HT1080-NT tox	ALOX12 inh	TDP1 cell CPT	DT40 TDP1 no CPT	IL1B secr inh
CC1CCCN(C(=O)c2nn(C)c3c2CS(=O)(=O)c2ccccc2-3)C1 (stereo unspecified)	10%	1%	-19%	-8%	24%	2
O=C(NCc1cccc(Cl)c1)c1cccc2c(-c3cccnc3)coc12	-25%	-14%	0%	16µM*	?	?
COCCCn1c(C)cc(C(=O)COC(=O)CCc2nc3ccccc3c(=O)[nH]2)c1C	-2%	10%	-10%	19%	3%	-76*
O=C(Nc1ccc2ncccc2c1)c1cccc(Br)c1	9%	12%	?	?	-22%	-5
CCOc1ccccc1CN1CCC(C)(c2noc(C3CCOCC3)n2)CC1	.	.	35%	.	.	.
Cc1oc(-c2ccccc2)nc1CC(=O)Nc1ccccn1	.	.	-17%	.	.	.
O=C(O)c1ccccc1S(=O)(=O)Cc1ccc(Cl)cc1	.	.	-32%	.	.	.
CCc1cccc(NC(=O)Cn2c(=O)ccc3cc(S(=O)(=O)N4CCC(C)CC4)ccc32)c1	.	.	-14%	18µM*	16µM*	.
CSc1ccc(Cn2c(C)c(C(=O)NCc3ccccc3C(F)(F)F)sc2=O)cc1	-29%	6%	0%	?	?	.
CC1CCN(CCOc2ccc(Cl)c(Cl)c2)CC1	5%	-6%	?	1%	-8%	-20
Cc1cc(N2C(=O)C(O)=C(C(=O)c3cc4ccccc4o3)C2c2ccc(Br)cc2)no1 (stereo unspecified)	7%	0%	40µM*	-26%	-20%	-15
COc1ccc(-c2csc3nc(C)nc(N4CCCCC4)c23)cc1OC	?	16µM*	0%	?	15µM*	-11
C[C@@H]1CN([C@H](C)CO)S(=O)(=O)c2ccc(C#Cc3ccccc3)cc2O[C@H]1CN(C)C(=O)Nc1ccc2c(c1)OCO2	?	-25%	-13%	13µM*	16µM*	?
Cc1ccc(OCCCOc2ccccc2/C=N/NC(=O)c2cccc(Cl)c2)c(C)c1	.	.	-4%	.	.	.
Cc1cc(C)cc(NS(=O)(=O)c2ccc3c(c2)c(=O)n(C)c(=O)n3C)c1	3.2µM*	6.3µM*	14%	1.8µM*	2.1µM*	-67*
CCOCCCn1c(SCC(=O)Nc2ccccc2)nc2ccccc2c1=O	-1%	-12%	-16%	?	?	-10
C[C@@H]1CCCCO[C@H](CN(C)C(=O)Nc2cccc3ccccc23)[C@@H](C)CN([C@H](C)CO)C(=O)c2cc(NC(=O)c3ccccc3)ccc2O1	1%	-2%	-7%	4.6µM*	3.7µM*	-25
COc1ccc(C)cc1NC(=O)Cn1c(-c2ccc(F)cc2)nc(C)cc1=O	.	.	26%	.	.	.
COc1ccc(CNC(=O)c2cc(Nc3ccc(C)cc3C)nc3ccccc23)cc1	.	.	?	18µM*	21µM*	.
CN(C)c1ccc(C(C(=O)NC2CCCCC2)N(Cc2ccco2)C(=O)c2snc(C(N)=O)c2N)cc1 (stereo unspecified)	0%	8%	-8%	?	9.2µM*	-72*
COc1ccc(C(=O)NC(=S)Nc2ccc(N3CCOCC3)cc2)cc1Cl	-29%	-30%	16µM*	?	21µM*	-14
